Here are results for 13 compounds from PubChem BioAssay (NCI).

Holding throughout (experiment): NCI-60 one-dose screen, 48 h (100 = growth as untreated, 0 = no growth, -100 = all killed)
One assay concerns DU-145 prostate. Conditions: 10 µM unless noted.
For the next assay, the system named is K-562 leukemia. Particulars: 10 µM unless noted.
The test system of another assay is MALME-3M melanoma. Conditions: 10 µM unless noted.
The next assay deals with MDA-MB-231 breast. Particulars: 10 µM unless noted.
The test system of the next assay is RXF 393 renal. Particulars: 10 µM unless noted.
In another assay the test system is SF-268 CNS. Particulars: 10 µM unless noted.
The subject of the next assay is SF-295 CNS. Conditions: 10 µM unless noted.
A further assay deals with SF-539 CNS. Particulars: 10 µM unless noted.
Another assay deals with UACC-257 melanoma. Conditions: 10 µM.
For the next assay, the system named is M14 melanoma. Particulars: 10 µM unless noted.

About 83,000 compounds went through this panel and 20% of them were active in at least one assay; those are over-represented in the sample as a whole.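 Testing used 96-well plates and a 48-hour single-concentration exposure. Example: -40 means 40% of the starting cells died.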 Unmarked numbers belong to inactive results. Calls of active or inactive are those of the source. The calls were made as follows: active = growth percent below 10; inactive = the rest.

As for `C=C(C)[C@@H]1CC[C@]2(C(=O)NCCCN(CCC#N)CCC#N)CC[C@]3(C)[C@H](CC[C@@H]4[C@@]5(C)CCC(=O)C(C)(C)[C@@H]5CC[C@]43C)[C@@H]12`, the growth was 109% in the assay on DU-145 prostate; 88.4% in the assay with K-562 leukemia; 102% in the assay on MALME-3M melanoma; 99.4% in the assay on MDA-MB-231 breast; 92.9% with RXF 393 renal; 99.2% with SF-268 CNS. Further, the growth with SF-295 CNS was 97.1%; with SF-539 CNS, 99.7%; with UACC-257 melanoma, 105%; with M14 melanoma, 101%.
With `CC[C@]12C=CCN3CC[C@]4(C(=C(C(=O)OC)C1)Nc1cc5c(cc14)[C@@H]1[C@H](O5)[C@@H](O)[C@@]4(CC)CC(C(=O)OC)=C5Nc6cc(OC)ccc6[C@@]56CCN1[C@@H]46)[C@@H]32`, the growth with DU-145 prostate is 22.6%; in the assay with K-562 leukemia it was 9.45% (active); with MALME-3M melanoma it was 25%; in the assay with MDA-MB-231 breast, 20.4%; in the assay with RXF 393 renal, -39.2% (active); with SF-268 CNS it was 14.9%. For the same compound, the growth is 15.4% in the assay on SF-295 CNS, -4.82% (active) in the assay on SF-539 CNS, 29.5% in the assay with UACC-257 melanoma and 9.29% (active) with M14 melanoma.
Take `COc1ccc(C(=O)n2cc(C=O)c3ccccc32)cc1`: the growth in the assay with DU-145 prostate was 105%; in the assay on K-562 leukemia, 82.1%; with MALME-3M melanoma, 93.2%; in the assay on MDA-MB-231 breast, 91.8%; in the assay with RXF 393 renal, 106%; in the assay on SF-268 CNS, 92.5%. In addition, the growth was 99.6% in the assay on SF-295 CNS, 89.2% with SF-539 CNS, 103% with UACC-257 melanoma and 82.8% with M14 melanoma.
Regarding `COc1cc(/C=N/n2cnc3oc(-c4ccccc4)cc3c2=N)cc(CN2CCOCC2)c1O`, the growth was 89.3% with DU-145 prostate; 5.46% (active) in the assay with K-562 leukemia; 66.4% with MALME-3M melanoma; 51.4% in the assay with MDA-MB-231 breast; -18.4% (active) in the assay on RXF 393 renal; 72.4% in the assay with SF-268 CNS. The growth in the assay with SF-295 CNS is 68.1%; in the assay on SF-539 CNS, 60.9%; in the assay with UACC-257 melanoma, 110%; in the assay with M14 melanoma, 73%.
Regarding `CCCCCCNC(=O)Oc1ccc(/C(=C(/C)c2ccc(Cl)cc2)c2ccc(OCCN3CCCC3)cc2)cc1`, the growth in the assay on DU-145 prostate was 69.2%; in the assay on K-562 leukemia, 6.52% (active); with MALME-3M melanoma, -70.8% (active); with MDA-MB-231 breast, 30.6%; with RXF 393 renal, 9.25% (active); with SF-268 CNS, 61.9%. Also, the growth in the assay on SF-295 CNS is -32.7% (active); in the assay with SF-539 CNS it was -24.4% (active); in the assay on UACC-257 melanoma it was -16.5% (active); with M14 melanoma it was -54.3% (active).
As for `O=C(c1ccc(O)cc1)[C@@H]1[C@@H]2CCCN2[C@@]2(C(=O)N(C(=O)c3ccc(F)cc3)c3ccccc32)[C@H]1c1ccc(F)cc1`, the growth with DU-145 prostate was 102%; in the assay with K-562 leukemia, 75.7%; with MALME-3M melanoma it was 84.2%; in the assay with MDA-MB-231 breast it was 82.5%; in the assay on RXF 393 renal, 105%; with SF-268 CNS, 89.9%. Also, the growth with SF-295 CNS was 96.2%; with SF-539 CNS it was 85.4%; in the assay with UACC-257 melanoma it was 103%; in the assay with M14 melanoma it was 95.1%.
For `CCN(CC)CCCC(C)NCC(=O)NC(c1ccc2c(c1)OCO2)c1cc(Cl)c2cccnc2c1O` (stereo not given), the growth is 44.2% in the assay on DU-145 prostate; 10.6% with K-562 leukemia; 5.27% (active) with MALME-3M melanoma; 35.5% in the assay with MDA-MB-231 breast; 67.5% in the assay on RXF 393 renal; 22.7% in the assay on SF-268 CNS. Besides, the growth is -53.3% (active) in the assay on SF-295 CNS, 6.63% (active) with SF-539 CNS, 76.6% in the assay with UACC-257 melanoma and -9.39% (active) in the assay on M14 melanoma.
`O=C1NC(=O)/C(=C/c2ccc(OCc3cc4ccccc4nc3Cl)cc2)S1`: the growth with DU-145 prostate is 100%; with K-562 leukemia it was 75.2%; in the assay on MALME-3M melanoma, 103%; in the assay with MDA-MB-231 breast, 88.2%; with RXF 393 renal it was 111%; with SF-268 CNS, 110%. Further, the growth with SF-295 CNS was 96.4%; in the assay with SF-539 CNS, 104%; in the assay with UACC-257 melanoma it was 98%; in the assay on M14 melanoma it was 104%.
Take `O=C1Nc2cc(OC(F)(F)F)ccc2Oc2ccc(-c3ccnc(N4CCNCC4)c3)cc21`: the growth in the assay with DU-145 prostate is -48.5% (active); with K-562 leukemia it was -11.4% (active); with MALME-3M melanoma, -79.3% (active); in the assay on MDA-MB-231 breast, -38.2% (active); with RXF 393 renal it was -73.4% (active); in the assay on SF-268 CNS, 26.8%. For the same compound, the growth with SF-295 CNS is -25.7% (active); in the assay with SF-539 CNS it was -89.8% (active); in the assay on UACC-257 melanoma, 77.3%; with M14 melanoma, -90.5% (active).
For the compound `CSc1nccc(-c2c(-c3ccc(F)c(OCc4ccc(F)cc4)c3)nc3sccn23)n1`, the growth in the assay on DU-145 prostate is 88.5%; with K-562 leukemia, 59.7%; in the assay with MALME-3M melanoma it was 104%; in the assay on MDA-MB-231 breast, 65.8%; with RXF 393 renal, 84%; in the assay with SF-268 CNS, 83.9%. The growth in the assay on SF-295 CNS is 80.3%; in the assay with SF-539 CNS it was 73.3%; in the assay with UACC-257 melanoma, 64.4%; in the assay with M14 melanoma, 89%.
`C[C@@H]1C[C@H]2C(=O)OCC(NC(=O)[C@H](Cc3cc(F)cc(F)c3)NC(=O)Nc3ccc(Cl)cc3F)C(=O)N3CCC[C@H]3C(=O)N3CCCC[C@H]3C(=O)N[C@@H](C)C(=O)N2C1` (stereo not given in full): the growth in the assay on DU-145 prostate was 24.7%; in the assay on K-562 leukemia, 19.3%; in the assay on MALME-3M melanoma, 35.9%; in the assay on MDA-MB-231 breast it was 27.3%; with RXF 393 renal it was -12.6% (active); in the assay on SF-268 CNS it was 29.8%. The growth was 8.11% (active) in the assay with SF-295 CNS, 32.1% in the assay on SF-539 CNS, 17.2% in the assay with UACC-257 melanoma and 19% in the assay on M14 melanoma.
For the compound `COc1cc2cc(Oc3ccc(NC(=O)c4cccc(C(F)(F)F)c4)cc3)c(C)nc2cc1OCCN(C)C`, the growth with DU-145 prostate is 68.6%; in the assay with K-562 leukemia, 7.14% (active); in the assay on MALME-3M melanoma, -73.7% (active); in the assay on MDA-MB-231 breast, 79%; in the assay on RXF 393 renal, 39.6%; with SF-268 CNS it was 92%. Moreover, the growth in the assay with SF-295 CNS was -50.5% (active); in the assay with SF-539 CNS it was 63.3%; in the assay with UACC-257 melanoma, 93.2%; in the assay with M14 melanoma, 80.8%.
In the case of `O=C(/C=C1\C=CN(CCCCCCF)c2ccccc21)n1ccc2ccccc21`, the growth in the assay with DU-145 prostate was 109%; in the assay on K-562 leukemia, 91.2%; with MALME-3M melanoma, 91.6%; in the assay with MDA-MB-231 breast, 84.4%; with RXF 393 renal it was 121%; in the assay with SF-268 CNS it was 99.7%. In addition, the growth was 94.6% with SF-295 CNS, 99.3% in the assay on SF-539 CNS, 103% with UACC-257 melanoma and 92% with M14 melanoma.
